In PubChem BioAssay AID1851 (National Center for Advancing Translational Sciences (NCATS), 2009):
The campaign covered roughly 16,000 compounds. About 2,600 (16%) were called active. Another 20% or so got no clear call; they are omitted. Only a sample is shown. A number with no mark means an inactive call. The call rests on the fitted dose curve; in most records, active means well fitted curve in the direction sought with a large enough effect; inconclusive means small, poorly fitted or top-dose-only effect, or effect the other way; inactive means no such curve, though single readings can be large or run the other way.

Biological target: Cytochrome P450 2D6 (Homo sapiens) (UniProt P10635)
Sequence (P10635 whole entry, looked up): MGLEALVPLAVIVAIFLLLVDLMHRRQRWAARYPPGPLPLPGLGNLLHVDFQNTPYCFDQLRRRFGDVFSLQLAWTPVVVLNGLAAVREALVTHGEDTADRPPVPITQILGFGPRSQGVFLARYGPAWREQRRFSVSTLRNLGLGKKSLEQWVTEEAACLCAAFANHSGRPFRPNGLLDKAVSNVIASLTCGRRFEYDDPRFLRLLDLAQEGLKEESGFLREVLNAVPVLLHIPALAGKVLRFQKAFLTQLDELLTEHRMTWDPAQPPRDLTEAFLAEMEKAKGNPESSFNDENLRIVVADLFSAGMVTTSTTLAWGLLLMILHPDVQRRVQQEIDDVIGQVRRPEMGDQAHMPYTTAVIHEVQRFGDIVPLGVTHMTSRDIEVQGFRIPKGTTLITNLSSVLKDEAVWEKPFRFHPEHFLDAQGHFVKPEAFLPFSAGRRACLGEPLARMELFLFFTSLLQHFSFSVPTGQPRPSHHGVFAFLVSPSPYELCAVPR
Experiment: Cytochrome panel assay with activity outcomes
Conditions: recombinant CYP, pro-luciferin dealkylation, luminescence, p450-cyp2d6; series mostly up to 57.1 µM
On the % scale 0 is the no-effect control and ±100 the full control effect.

| SMILES | activity, negative = inhibition | AC50 |
| --- | --- | --- |
| O=C(O)c1cc2c(o1)CCC/C2=N\O |  | inactive |
| Cc1cc(C)n(-c2ccc(C(=O)Nc3cc(C(F)(F)F)ccc3N3CCOCC3)cc2)n1 |  | inactive |
| CCOc1ccccc1NC(=O)CCC(=O)O |  | inactive |
| CN(C)C(N)=NCCC[C@H](N)C(=O)O |  | inactive |
| COC(=O)C(NC(=O)c1ccccc1)=C1C=C(C)OC(C)=C1 |  | inactive |
| COc1ccc(NC(=O)CSc2nnc(C3CC3)n2-c2ccccc2)cc1 |  | inactive |
| COc1ccc(NC(=O)N2CCCC3(CCNCC3)C2)cc1 |  | inactive |
| Cc1nc(SCC(=O)NCCc2ccccc2)c2oc3ccccc3c2n1 |  | inactive |
| Cc1cccc(CNc2nc(-c3ccoc3)nc3ccccc23)c1 |  | 10 µM (active) |
| CC(=O)OC[C@@H]1O[C@@H](O/N=C2/C[C@@H](O)[C@@H](O)[C@@H]3[C@@H]4C(=O)N(Cc5ccc6c(c5)OCO6)C(=O)[C@H]4CC[C@H]23)[C@H](OC(C)=O)[C@H](OC(C)=O)[C@@H]1OC(C)=O |  | 3.16 µM (active) |
| O=C(O)[C@H]1C[C@@H](CP(=O)(O)O)CCN1 |  | inactive |
| O=C(Nc1cccc(OC(=O)c2cccnc2)c1)c1cccnc1 |  | inactive |
| Oc1ccccc1-c1cc(-c2ccccc2)no1 |  | inactive |
| CCOc1ccccc1C1C(C#N)=C(N)Oc2n[nH]c(CC)c21 (stereo unspecified) |  | inactive |
| Cc1cccc(C(=O)c2ccccc2C(=O)O)c1O |  | inactive |
| COC(=O)[C@@]1(Cc2ccc(F)cc2)[C@H]2c3cc(C(=O)N4CCCC4)n(CCc4ccc(OC)c(Br)c4)c3C[C@H]2CN1C(=O)c1ccccc1 |  | inactive |
| Cc1cc(N)c2cc(NC(=O)Nc3ccc4nc(C)cc(N)c4c3)ccc2n1 | 7.45% [at 11.4 µM] |  |
| CCCCC/C=C\C[C@H](O)/C=C\c1cccc(C[C@H](O)CCCCO)n1 |  | inactive |
| Cn1cc(-c2nc3cnc(N4CCNCC4)nc3n(C3CC3)c2=O)c2ccccc21 |  | inactive |
| O=C(O)C1CCC(=O)N(C2CC2)C1c1ccccc1 (stereo unspecified) |  | inactive |
| C[C@@H]1C[C@H](OC(=O)c2ccccc2O)CC(C)(C)C1 |  | inactive |
| Cc1nc(N=Nc2cc(S(=O)(=O)O)ccc2S(=O)(=O)O)c(COP(=O)(O)O)c(C=O)c1O |  | inactive |

| SMILES | activity, negative = inhibition | AC50 |
| --- | --- | --- |
| Cc1ccccc1-c1nc(Nc2ccncc2)c2ccccc2n1 |  | inactive |
| CCOC(=O)c1c(-c2ccc(C)cc2)csc1NC(=O)C1CC=CCC1C(=O)O (stereo unspecified) |  | inactive |
| O=C(NCCN1CCN(C(=O)c2cc3ccccc3oc2=O)CC1)c1cc2ccccc2oc1=O |  | inactive |
| O=S(=O)(c1ccccc1)c1cnn2c(C(F)(F)F)cc(-c3ccc(F)cc3)nc12 |  | inactive |
| CCN1C(=O)/C(=C/C=C2/SCCN2C)SC1=S |  | inactive |
| CCC(CC)C(=O)Nc1cccc(C(=O)Nc2ccc(OC)cc2[N+](=O)[O-])c1 |  | inactive |
| O=C(O)c1ccc(C(=O)Nc2cccc3ccccc23)c(C(=O)O)c1 | 10.4% [at 11.4 µM] |  |
| COc1ccc(/C=N/NC(=O)c2cccc([N+](=O)[O-])c2)cc1OS(=O)(=O)c1ccc(C)cc1 |  | inactive |
| CC(C)(C)NC(=O)Cn1nnc(-c2ccccc2NC(=O)c2cnccn2)n1 |  | inactive |
| CCc1cc2c(nc1CC)CCN(CC/C(C)=N/O[C@@H](C)CN1CCCc3nc(C)c(C)cc31)C2 |  | 3.98 µM (active) |
| Cc1ccc(NC(=O)/C(=C\c2ccc([N+](=O)[O-])cc2)NC(=O)c2ccccc2)cc1 |  | inactive |
| O=C(NC(N1CCCC1)C(Cl)(Cl)Cl)c1ccccc1 (stereo unspecified) |  | inactive |
| CC(=O)NCCNc1cc(-c2ccccc2C)ncn1 |  | inactive |
| COC(=O)[C@@]1(Cc2ccc(F)cc2)[C@H]2c3cc(C(=O)N4CCCC4)n(Cc4ccccn4)c3C[C@H]2CN1C(=O)c1ccccc1 |  | inactive |
| Cc1c(-c2ccccc2)oc2c(C(=O)OCCN3CCCCC3)cccc2c1=O |  | 7.94 µM (active) |
| COC(=O)[C@@H]1CC[C@H](C)[C@@H](c2ccc(C)cc2)N1C(=O)c1ccc(/C=N\OC[C@@H](O)[C@H]2O[C@H]3OC(C)(C)O[C@H]3[C@@H]2O)cc1 | 3.7% [at 11.4 µM] |  |
| O=C(Nc1ccccc1)N1CC[C@@]2(CCCN(C(=O)c3cc(C(F)(F)F)cc(C(F)(F)F)c3)C2)C1 |  | 15.8 µM (active) |
| O=C1[C@H]2[C@H]3[C@H](O)[C@H](O)C/C(=N/OC[C@@H](O)COCc4ccco4)[C@H]3CC[C@@H]2C(=O)N1C[C@@H]1CCCO1 | 14.8% [at 11.4 µM] |  |
| O=C(c1ccncc1)N1CCC2(CC1)CCN(c1cccc(-c3ccccc3)c1)CC2 |  | 7.94 µM (active) |
| C#CCSc1nc(Cc2ccc(Cl)cc2)nc2ccccc12 |  | inactive |
| COc1cc(C2C(C#N)=C(N)N(c3sc4c(c3C#N)CCCC4)C3=C2C(=O)CC(C)(C)C3)cc(OC)c1OC (stereo unspecified) |  | inactive |
| COc1ccc(CNC(=O)c2csc(Cc3ccc(OC)cc3)n2)cc1 |  | inactive |

| SMILES | activity, negative = inhibition | AC50 |
| --- | --- | --- |
| N[C@@]1(C(=O)O)CN[C@H](C(=O)O)C1 |  | inactive |
| Cn1c(=O)c(-c2cccs2)nc2cnc(Oc3ccccc3)nc21 |  | inactive |
| COc1ccc(-n2c(=O)c(C)nc3cnc(N4CCNCC4)nc32)cc1 |  | inactive |
| O=S(=O)(c1ccccc1)N1CCC2(CCCN(c3ccccn3)C2)CC1 |  | 12.6 µM (active) |
| CCOC(=O)c1c(C)c(C(=O)N2CCN(C(=O)c3ccco3)CC2)c(C)n1C |  | inactive |
| O=C(O)C1=CCNCC1 |  | inactive |
| Clc1ccc(-c2ccnc(Oc3cc(Cl)ccc3Cl)n2)cc1 |  | inactive |
| O=C(O)c1ccc(C(=O)O)c(C(=O)O)c1.[NH-][C@@H]1CCCC[C@@H]1[NH-].[Pt] | 7.05% [at 11.4 µM] |  |
| CCCCCCCCCCCC1=C(O)C(=O)C=C(O)C1=O |  | 2 µM (active) |
| CCc1ccccc1NC(=O)c1ccc(F)c(S(=O)(=O)N2CCC(C(N)=O)CC2)c1 |  | inactive |
| COc1cccc([C@@H]2Oc3ccc(OC)cc3/C(=N/O[C@@H](C)CN3CCCc4nc(C)c(C)cc43)[C@@H]2O)c1 |  | 3.98 µM (active) |
| Cc1cc(Cl)ccc1Oc1ncc(-c2ccc(Cl)cc2)cn1 |  | inactive |
| Cc1cc(N2CCN(c3nc4ccccc4s3)CC2)n2ncnc2n1 |  | inactive |
| CC(=O)SCC[N+](C)(C)C |  | inactive |
| Cc1cccc2cc(=O)[nH]c(C)c12 |  | inactive |
| O=C(c1ccccc1)c1ccc(OCC(O)CN2CCN(Cc3ccccc3)CC2)cc1 (stereo unspecified) |  | 3.16 µM (active) |
| COc1ccc(NC(C)=O)cc1NC(=O)CN1CCN(CC(=O)Nc2ccccc2Cl)CC1 |  | inactive |
| CCOC(=O)c1sc(NS(=O)(=O)c2ccccc2)nc1C |  | inactive |
| CC(=O)N1N=C(c2cccc([N+](=O)[O-])c2)OC1c1ccc(Cl)cc1Cl (stereo unspecified) |  | inactive |
| COc1ccc(NC(C)=O)cc1NC(=O)CN1CCN(C2c3ccccc3-c3ccccc32)CC1 |  | 15.8 µM (active) |
| CNC(=O)[C@@H]1O[C@@H](n2cnc3c(NCc4ccc(N)cc4)ncnc32)[C@@H](O)[C@H]1O |  | inactive |
| CN(Cc1cc2ccccc2[nH]c1=O)S(C)(=O)=O |  | inactive |
